TrxR1 inh = inhibitors of rat thioredoxin reductase 1 | Potency, µM (titrated, usually from 114 µM), inactives show top-dose activity change, negative = inhibition, most hits filed as inhibitors | 390,000 tested, 1% active | recombinant rTrxR1, NADPH fluorescence consumption, selenite substrate; further: potency means the concentration at half of the fitted maximal effect; on the % scale 0 is the no-effect control and ±100 the full control effect; nearly all actives have a fitted effect of over 65% in size
Target sequence (O89049 whole entry, looked up): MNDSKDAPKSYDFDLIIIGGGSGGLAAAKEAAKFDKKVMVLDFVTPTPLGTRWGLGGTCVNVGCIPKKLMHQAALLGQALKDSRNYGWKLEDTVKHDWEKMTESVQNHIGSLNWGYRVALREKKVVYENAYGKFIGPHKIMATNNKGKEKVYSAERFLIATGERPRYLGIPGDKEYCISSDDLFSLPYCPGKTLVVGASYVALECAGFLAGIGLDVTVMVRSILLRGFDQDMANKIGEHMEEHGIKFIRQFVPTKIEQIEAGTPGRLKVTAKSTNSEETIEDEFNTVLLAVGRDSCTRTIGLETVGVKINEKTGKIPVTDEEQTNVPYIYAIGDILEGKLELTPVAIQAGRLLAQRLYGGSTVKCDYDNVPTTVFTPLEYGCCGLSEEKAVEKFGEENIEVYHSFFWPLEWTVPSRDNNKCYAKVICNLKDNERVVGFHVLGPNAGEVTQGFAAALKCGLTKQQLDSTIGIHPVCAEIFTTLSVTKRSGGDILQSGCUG
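Rat TrxR1 (90 nM in the dispensed reagent) was pre-reduced with 400 uM NADPH for 5 min at room temperature, then incubated with compound for 15 min. After 400 uM selenite was added, NADPH fluorescence (Ex 340/Em 450 nm) was followed for 8 min.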
pAkt inh = Akt phosphorylation inhibition; activity change, % for hits at 50 µM; 360,000 tested, 0.32% active; AID 651550; Neuro2A IGF-stimulated pAkt S473 HTRF, 20 min; hits give low values; in the data active means activity change below about -80%; inconclusive means mostly about -51% to -80%; further: on the % scale 0 is the no-effect control and ±100 the full control effect
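Neuro2A cells in DMEM with 0.5% FBS, overnight at 37 deg C, given compound at single 50 µM final, then IGF (6 nM final) for 20 min at 37 deg C. Lysed; phospho-Akt Ser473 by HTRF after 24 h, 665/615 ratio.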
Pin1 inh = human Pin1 inhibition | AID 504891 | Potency, µM (series often up to 115 µM), for inactives: top-dose activity, negative = inhibition, usual class: inhibitors | Q13526 | Pin1 FP peptide displacement, HiFluor488, 10 min | 390,000 tested, 0.009% active; active means well fitted inhibition curve with a large enough effect in the polarisation, with a control signal flat, not every such curve was filed as active; inconclusive means small, poorly fitted or top-dose-only effect, or effect the other way, or a change in a side signal; inactive means no such curve, though single readings can be large or run the other way; the % refers to the polarisation; further: potency means the concentration at half of the fitted maximal effect; on the % scale 0 is the no-effect control and ±100 the full control effect
Target sequence (Q13526 whole entry, looked up): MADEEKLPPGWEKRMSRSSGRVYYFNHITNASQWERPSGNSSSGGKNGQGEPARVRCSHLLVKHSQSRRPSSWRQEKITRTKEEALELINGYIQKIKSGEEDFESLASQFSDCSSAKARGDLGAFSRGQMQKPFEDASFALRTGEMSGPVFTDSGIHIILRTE
N370S GC mod = N370S glucocerebrosidase modulation, Gaucher chaperone candidate | AID 2101 | 330,000 tested, 0.092% active | N370S GC spleen homogenate, 4MU-glucoside fluorescence | Potency, µM (series often up to 59.4 µM), without a hit: at the highest dose activity change, negative = inhibition, usual class: inhibitors | P04062;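 further: potency means the concentration at half of the fitted maximal effect; 0% = full enzyme activity and -100% = no enzyme basal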
A-T KAP1 phos = potential ataxia-telangiectasia treatments restoring KAP-1 phosphorylation; F2112 A-T fibroblasts, KAP-1 phosphorylation AlphaLISA; neocarzinostatin DNA damage 30 min before lysis; Potency, µM (series often up to 57.5 µM), without a hit: at the top dose activation, actives largely listed as activators; 320,000 tested, 0.19% active; further: potency means the concentration at half of the fitted maximal effect; % of control where 0% means no effect; nearly all actives have a fitted effect of over 45% in size
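ATM-like activity read as KAP-1 phosphorylation via AlphaLISA donor/acceptor antibody pairs after lysis and 6 hr at 25C. Cells were ATM-null patient fibroblasts (F2112, hTERT), dosed 60 min, then exposed to the DSB inducer NCS for 30 min.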
TrxR1 substrate = is turned over as a substrate by rat TrxR1; O89049; purified TrxR1 substrate turnover, NADPH consumption readout; Potency, µM (top dose mostly 114 µM), inactives show at the highest dose activity change, negative = substrate turnover; 390,000 tested, 0.01% active; further: potency means the concentration at half of the fitted maximal effect; on the % scale 0 is the no-effect control and ±100 the full control effect; nearly all actives have a fitted effect of over 50% in size
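Rat TrxR1, dispensed at 90 nM, was prereduced with 400 uM NADPH (final) for 5 min at ~22 deg C, then incubated with compound 15 min before 400 uM selenite. A first-read NADPH fluorescence drop versus no-compound background flagged substrates.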
Numbers without * were called inactive; i = inactive; ? = inconclusive; · = no result shown; [ ] = dose if it differs, or a comment. Only some compounds are listed: those with a hit (about 1.4% of all), similar ones and a draw of the others. Unless noted, the call rests on the fitted dose curve; in most records, active means well fitted curve in the direction sought with a large enough effect; inconclusive means small, poorly fitted or top-dose-only effect, or another doubt; inactive means no such curve, though single readings can be large; an effect the other way counts as inactive or inconclusive.

SMILES | TrxR1 inh | pAkt inh | Pin1 inh | N370S GC mod | A-T KAP1 phos | TrxR1 substrate
Cc1ccc(N=C2NC(=O)/C(=C/C=C/c3ccco3)S2)cc1 | 45µM* | i | · | -8% | -4% | -5%
O=C1COc2ccc(C(=O)COC(=O)/C=C/c3ccco3)cc2N1 | 50µM* | i | 13% | · | 5% | -1%
COc1ccc(S(=O)(=O)NCC(c2ccco2)S(=O)(=O)c2cccs2)cc1OC (stereo not given) | ? | · | -11% | · | · | -2%[57.1 µM]
COc1ccc(N2C(=O)c3ccccc3NC2c2ccc(OC)c(COc3ccccn3)c2)cc1 (stereo not given) | 3% | i | 0% | 16% | 0% | 8%
CC(C)c1ccc2oc(=O)cc(CN3CCCCC3)c2c1 | 13% | i | -5% | 2% | 35µM* | 1%
O=C(/C=C/c1ccco1)NC(=S)Nc1ccccc1 | 45µM* | i | -4% | -3% | -8% | -12%
O=c1cc(-c2ccc(O)cc2)oc2c1ccc1ccccc12 | 5% | i | ? | · | -5% | 5%
COc1ccc(-c2nnc(SCC(=O)OC3CCCCC3)o2)cc1OC | 4% | -117%* | -4% | -20% | 1% | -2%
Cc1cc2nc3c(nc2cc1C)C1(C(=O)N(C)C)CCC3(C)C1(C)C (stereo not given) | -21% | -110%* | -2% | -8% | 4% | -7%
O=C(/C=C/c1cccnc1)c1ccc(O)cc1 | -11% | i | -2% | -5% | -1% | 4%
CCOP(=O)(c1c(F)c(F)c(F)c(F)c1F)C(O)c1ccccc1 (stereo not given) | 25%[57.1 µM] | -116%* | ? | 8% | 8% | 10%[57.1 µM]
COc1ccc(NC(=O)c2ccccc2OCC(=O)Nc2ccc(Br)cc2)cc1 | 13% | · | · | · | · | 5%
O=C(CCN1CCC2CCC(C2)C1)c1ccccc1 (stereo not given) | 0.71µM* | i | -2% | · | · | 3%[11.4 µM]
Cc1onc(-c2c(F)cccc2Cl)c1C(O)c1ccc(F)cc1 (stereo not given) | 8%[57.1 µM] | i | 12% | -1% | -4% | 10%[57.1 µM]
Cc1cc2c(s1)c1cnn(Cc3ccc(C(C)C)cc3)c(=O)c1n2C | · | · | -2% | · | · | ·
Nc1ccc(-c2nc3c(Cl)c(N)ccc3[nH]2)cc1 | 79µM* | i | 5% | 1% | -7% | 985%
CCOC(=O)N1CCN(CCC(=O)c2ccc(OC)cc2)CC1 | 3.5µM* | i | 1% | 10% | -2% | 5%
COc1ccc(N(C(=O)CCl)C(C(=O)NCCc2ccccc2)c2cccs2)cc1Cl (stereo not given) | 14µM* | i | 31% | -1% | 33% | -8%
c1ccc(-c2nc(NCc3cccnc3)c3ccccc3n2)cc1 | -8%[57.1 µM] | i | 0% | ? | 25% | -7%[57.1 µM]
O=[N+]([O-])c1ccc(S(=O)(=O)CC(CN2CCCCC2)N2CCCCC2)cc1 (stereo not given) | 2.5µM* | i | -1% | -3% | 4% | -6%
Nc1ccc(S(=O)(=O)N2CCCN(S(=O)(=O)c3ccc4c(c3)OCCO4)CC2)cc1 | · | · | -1% | · | · | ·
CC(=O)c1cc(O)c2ccccc2c1O | 32µM* | i | ? | -1% | -1% | -4%
CCOCCc1nn2c(=O)cc(COC(=O)c3ccccc3Br)nc2s1 | 2%[57.1 µM] | · | 4% | · | · | -4%[57.1 µM]
COc1ccc(NC(=S)N/C(=N/S(=O)(=O)c2ccc(C)cc2)c2ccccc2)cc1 | 22µM* | i | -3% | 4% | 1% | -2%
CCCCn1nnnc1SCC(=O)NNC(=O)c1ccco1 | 7%[57.1 µM] | i | 0% | 5% | 3% | -6%
SMILES | TrxR1 inh | pAkt inh | Pin1 inh | N370S GC mod | A-T KAP1 phos | TrxR1 substrate
C=C1C(=O)C2=CC1CCC(=O)C1(C)CCC(OC(C)=O)C(C)(C)C1CC2O (stereo not given) | 50µM* | i | 1% | · | · | 1%
O=S(=O)(NC(=S)NC1CCCCC1)c1ccc(Cl)cc1 | 2.8µM* | i | -6% | 0% | -3% | 2%
CC(C)CC(=O)/C(=C\c1ccc(Cl)cc1Cl)n1cncn1 | 8.9µM* | i | 16% | -9% | -2% | 3%
COC(=O)c1c(NC(=O)COC(=O)CCNS(=O)(=O)c2ccc(NC(C)=O)cc2)sc(C)c1C | -3% | i | 2% | 8.9µM* | -1% | -1%
CCC(CC)C(=O)Nc1ccc(OCc2cc(=O)n3ccc(C)cc3n2)cc1 | 5%[57.1 µM] | · | -3% | · | · | 2%[57.1 µM]
Cc1ccc2cc(CN(C(=O)c3ccco3)c3cccc(C)c3C)c(=O)[nH]c2c1 | 18µM* | i | -1% | ? | -1% | 6%
CC(/C=N/n1c(-c2ccc(C)cc2)n[nH]c1=S)=C\c1ccco1 | ? | i | 18% | 2% | 3% | 1%
O=C(COC(=O)c1ccc([N+](=O)[O-])o1)Nc1ccc2c(c1)OCO2 | 18µM* | i | -6% | · | -16% | 5%[57.1 µM]
Cc1ccccc1CS(=O)(=O)c1ccc(C(=O)N2CCC(C)CC2)cc1[N+](=O)[O-] | 10%[57.1 µM] | i | -2% | 14% | -4% | 7%
CCc1cc(C(=O)c2ccc(OC)cc2)c(NC(=O)CCC(=O)O)s1 | 6%[57.1 µM] | i | -3% | -14% | 6% | 17%[57.1 µM]
CN(C)c1ccc2nc3ccc(=O)cc-3sc2c1 | · | i | · | · | · | ·
NC(N)=NS(=O)(=O)c1ccc(NC(=S)NC(=O)/C=C/c2ccccc2)cc1 | 34% | i | -1% | -17% | 2% | 5%
CC1=C(\C=C/C(C)=C/C=C\C(C)=C\C(=O)O)C(C)(C)CCC1 | · | · | · | -3% | · | ·
CCOCCc1nnc(NC(=O)C(=O)c2cc(C)n(-c3ccc(C)c(C)c3)c2C)s1 | 13% | · | -3% | · | · | 3%
Cc1cccc(OCC(=O)Nc2cc(-c3nc4cc(Cl)ccc4o3)ccc2C)c1 | 13% | · | · | · | · | 5%
CCNc1nc(Oc2ccc(C(=O)OC)cc2)nc(N(C)C)n1 | -4% | i | -3% | 19% | 2% | -6%
CCN(CC)CCN(C(=O)CCS(=O)(=O)c1ccccc1)c1nc2cc(C)cc(C)c2s1 | 14µM* | i | 3% | -17% | -1% | 12%
COc1cc(O)c2c(c1)OC(c1ccc(O)cc1)CC2=O (stereo not given) | -11% | i | ? | ? | 40µM* | 2%
CCC(=O)Nc1ccc(OCc2cc(C3Nc4ccccc4C(=O)N3Cc3ccccc3)ccc2OC)cc1 (stereo not given) | · | · | 22% | · | · | ·
CCCCNc1c(-c2ccc(SC(C)CC)cc2)nc2ccccn12 (stereo not given) | 43% | i | -13% | -8% | 22µM* | 83%
Cc1cc2c(cc1C)C(=O)C(Br)=C(N)C2=O | 50µM* | i | ? | · | · | -9%
Cc1ccc(N2C(=O)C(Cl)=C(Nc3c(C)n(C)n(-c4ccccc4)c3=O)C2=O)cc1 | 18µM* | i | -9% | -20% | -3% | 8%
